RORg inh – ROR gamma (mouse) transcription inhibition; Potency, µM (doses to about 53.6 µM), usual class: inhibitors; Drosophila S2 Gal4-RORgamma UAS-luciferase reporter, 20 h; P51450; hit rate 5.4% among 310,000; also: nearly all actives have a fitted effect of over 60% in size
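Compounds are pin-transferred onto Drosophila Schneider cells expressing a copper-inducible Gal4–ROR gamma transactivation domain fusion. After 1 hr, copper sulfate is added to 700 uM final; luciferase is read 20 hr later.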
ALDH1A1 block – ALDH1A1 (human) enzyme inhibition; Potency, µM (top dose mostly 75.3 µM), usual class: inhibitors; AID 1030; Purified ALDH1A1, NADH fluorescence, propionaldehyde substrate; P00352; hit rate 7.3% among 220,000; active = well fitted inhibition curve with a large enough effect, not every such curve was filed as active; inconclusive = small, poorly fitted or top-dose-only effect, or another doubt; inactive = no such curve, though single readings can be large or run the other way
Target sequence (P00352 whole entry, looked up): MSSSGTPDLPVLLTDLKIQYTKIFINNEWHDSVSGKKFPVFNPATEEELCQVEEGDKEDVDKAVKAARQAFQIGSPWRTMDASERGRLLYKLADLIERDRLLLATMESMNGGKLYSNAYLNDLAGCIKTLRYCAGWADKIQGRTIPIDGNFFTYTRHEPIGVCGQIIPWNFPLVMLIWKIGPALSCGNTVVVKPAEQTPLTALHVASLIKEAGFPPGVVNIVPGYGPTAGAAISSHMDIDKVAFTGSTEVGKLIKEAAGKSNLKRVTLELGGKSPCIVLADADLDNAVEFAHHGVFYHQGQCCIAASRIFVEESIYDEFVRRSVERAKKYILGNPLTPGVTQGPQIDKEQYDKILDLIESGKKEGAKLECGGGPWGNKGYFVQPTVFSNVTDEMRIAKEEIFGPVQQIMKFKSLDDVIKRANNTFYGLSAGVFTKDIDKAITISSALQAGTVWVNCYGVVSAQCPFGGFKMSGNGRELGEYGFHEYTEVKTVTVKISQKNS
Sfp inh – inhibitors of Bacillus subtilis Sfp phosphopantetheinyl transferase | Q9F4F7 | Biochemical Sfp PPTase activity, qHTS | Potency, µM, most hits filed as inhibitors | hit rate 3.5% among 310,000;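 also: the enzyme is Sfp with the accession as filed and its product quenches rhodamine fluorescence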
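Compounds were incubated with enzyme (final 15 nM) for 15 min at room temperature before substrate addition started the reaction. Fluorescence at 525 nm excitation, 598 nm emission was recorded immediately and after 30 minutes.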
PLK1 PBD inh – blocks phosphopeptide binding to human PLK1 polo-box domain | P53350 | AID 720504 | Plk1 PBD binding of FITC phosphopeptide, fluorescence polarization | Potency, µM, hits mostly inhibitors | hit rate 2.8% among 360,000; also: series mostly up to about 57 µM; nearly all actives have a fitted effect of over 65% in size
Gal4-VP16 FLuc – Gal4-VP16 reporter inhibition counter-screen. AID 2546. Drosophila S2 Gal4-VP16 UAS-luciferase, luminescence, 20 h. Potency, µM (top dose mostly 53.6 µM), usual class: inhibitors. hit rate 3.5% among 310,000;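 also: Gal4-VP16 expression switched on by copper sulfate through the metallothionein promoter; nearly all actives have a fitted effect of over 50% in size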
Each line names hits and unclear results; the compound was inactive in the other large screens; ! = not confirmed by another sample. Only some compounds are listed: those with a hit (about 12% of all), similar ones and a draw of the others. Unless noted, calls follow the shape of the dose curve; as a rule, active = well fitted curve in the direction sought with a large enough effect; inconclusive = small, poorly fitted or top-dose-only effect, or another doubt; inactive = no such curve, though single readings can be large; an effect the other way counts as inactive or inconclusive.

COc1cc(/C=C/c2ccc3cccc(O)c3n2)c(Br)cc1O	RORg inh 2.8µM, Gal4-VP16 FLuc inconclusive (no result: ALDH1A1 block, PLK1 PBD inh)
Cc1nc(SCc2cccc(F)c2)c2oc3ccccc3c2n1	Sfp inh 39.8µM (no result: ALDH1A1 block)
CCCn1c(NC(=O)c2ccc(Cl)c(S(=O)(=O)N3CCCC3)c2)nc2ccccc21	RORg inh 1.6µM, ALDH1A1 block inconclusive, Gal4-VP16 FLuc 3.5µM
Cc1ccc(C)c(S(=O)(=O)/N=C2\C=C(NS(=O)(=O)c3ccccc3)C(=O)c3ccccc32)c1	PLK1 PBD inh 27µM (no result: ALDH1A1 block)
Cc1ccc(C(=O)Nc2cccc(C(F)(F)F)c2)cc1NC(=O)c1csc(-c2ccncc2)n1	Sfp inh 20µM (no result: ALDH1A1 block)
COc1ccc(-c2noc(CSc3nc(-c4ccccc4)cc(=O)[nH]3)n2)cc1OC	RORg inh inconclusive, ALDH1A1 block inconclusive, Sfp inh 35µM, Gal4-VP16 FLuc inconclusive
Cc1ccc(/C=N/n2cnc3sc4c(c3c2=O)CCCC4)o1	ALDH1A1 block inconclusive
Cc1cc(C)cc(OC(C)C(=O)Nc2ccccc2C(=O)NCc2cccnc2)c1 (configuration not stated)	Sfp inh 35µM (no result: ALDH1A1 block)
CC(=O)OCC1OC(n2ccc3ccccc32)C(OC(C)=O)C(OC(C)=O)C1OC(C)=O (configuration not stated)	PLK1 PBD inh 26.7µM
COc1ccc(CC(NC(C)=O)C(=O)NC2CCN(C(=O)C3CCCCC3)CC2)cc1OC (configuration not stated)	none (no result: ALDH1A1 block)
Oc1ccc2ccccc2c1/C=N/Nc1ccccc1	RORg inh inconclusive, ALDH1A1 block 18µM, PLK1 PBD inh inconclusive, Gal4-VP16 FLuc inconclusive
Cc1cc(/C=N/O)c(C)n1-c1ccccc1	none
COC(=O)CCC[C@H]1CC2(C[C@H](CCCO[Si](C)(C)C(C)(C)C)N1C(=O)OC(C)(C)C)OCCO2	none (no result: RORg inh, ALDH1A1 block, Sfp inh, Gal4-VP16 FLuc)
Cc1cccc(NC(=O)C2CC(=O)N/C(=N/N=C/c3ccco3)S2)c1 (configuration not stated)	none
CC(C)C(=O)NC(c1ccc([N+](=O)[O-])cc1)c1c(O)ccc2ccccc12 (configuration not stated)	RORg inh inconclusive, Gal4-VP16 FLuc 13µM
Cc1cc(C)n(-c2nc(Nc3ccccc3)nc(-n3nc(C)cc3C)n2)n1	none
COc1ccc(OC)c2sc(N(CCN(C)C)C(=O)c3cc(Cl)sc3Cl)nc12	Sfp inh 56µM
Cc1ccc(Cc2c(-c3ccccc3)nc3cc(C)c(Br)c(C)n23)cc1	none (no result: RORg inh, ALDH1A1 block, Sfp inh, Gal4-VP16 FLuc)
COc1ccc(C2NC(=O)C(C#N)=C(S)N2c2ccc(C)cc2)cc1OC (configuration not stated)	RORg inh inconclusive, ALDH1A1 block 18µM, Sfp inh 32µM, PLK1 PBD inh inconclusive
CCn1c(=O)c2ccccc2n(CC(=O)NC2CCCCC2)c1=O	none (no result: ALDH1A1 block)
O=C(CSc1nnc(-c2ccncc2)n1Cc1ccco1)Nc1ccccc1Cl	RORg inh inconclusive, Sfp inh 44.7µM
CN1CCN(c2nc3c(c(=O)[nH]c(=O)n3C)n2Cc2ccc(Cl)cc2)CC1	none (no result: ALDH1A1 block)
O=c1[nH]c2ccccc2c(O)c1O	ALDH1A1 block 0.56µM, Sfp inh 0.32µM, PLK1 PBD inh 11µM
OC(Cc1ccccc1Br)c1ncc(-c2cccc(C(F)(F)F)c2)[nH]1 (configuration not stated)	none (no result: RORg inh, ALDH1A1 block, Sfp inh, Gal4-VP16 FLuc)
COc1cc([N+](=O)[O-])cc(/C=N/NC(=O)c2ccc(C)nc2)c1O	RORg inh 0.89µM, Gal4-VP16 FLuc 0.63µM
CCC/C=C(\CCC)C(NS(C)(=O)=O)c1ccccc1 (configuration not stated)	none (no result: PLK1 PBD inh)
C/C(CC(=O)Nc1cc(C)ccn1)=N\NC(=O)C(=O)NC(C)C	none
Cn1c(=O)c2c(nc(NCc3ccc4c(c3)OCO4)n2Cc2ccc(F)cc2)n(C)c1=O	ALDH1A1 block inconclusive, Gal4-VP16 FLuc 10µM
CCOC(=O)N/N=C/C=C/c1ccccc1	Gal4-VP16 FLuc inconclusive
O=C(c1ccco1)N1CCC2(CC1)CN(c1ccc(-c3ccccc3)cc1)C2	Gal4-VP16 FLuc inconclusive (no result: PLK1 PBD inh)
CCCCN1C[C@H](c2ccccc2)[C@@H](CC(=O)NC)C1=O	none (no result: RORg inh, ALDH1A1 block, Sfp inh, Gal4-VP16 FLuc)
O=C(Nc1ccc(-c2nc3ccccc3[nH]2)cc1)c1cccc(N2C(=O)CCC2=O)c1	ALDH1A1 block inconclusive
Nc1ccn([C@@H]2O[C@H](CO)[C@@H](O)C2O)c(=O)n1 (some centres not stated)	Sfp inh 100µM!
Cn1c(N)c(C(=O)NCc2ccccc2)sc1=S	RORg inh inconclusive, ALDH1A1 block 20µM, Sfp inh 22µM, PLK1 PBD inh 19µM
CCN(CC(=O)Nc1ccccc1OC)C(=O)CSCC(=O)Nc1cccc(C)c1	none (no result: RORg inh, ALDH1A1 block, Sfp inh, Gal4-VP16 FLuc)

Screens (PubChem)
